Where “and” joins values, the source holds several entries; their conditions need not be identical. Equal values may be shown once. Inconclusive results are not listed. Where a call stands in place of a potency, no number is given. Calls of active or inactive are those of the source. Unless noted, the call rests on the fitted dose curve; in most records, active means well fitted curve in the direction sought with a large enough effect in the repeat runs; inconclusive means weak or mixed curves; inactive means flat fitted curve, though single readings scatter.
Legend:
[1] = qHTS assay to test for compound auto fluorescence at 535 nm (green) in HEK293 cells (AID 720680); further: potency means the concentration at half of the fitted maximal effect
[2] = qHTS assay to test for compound auto fluorescence at 460 nm (blue) in HEK293 cell free culture (AID 720681)
In short: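 Blue fluorescence (Ex 405/Em 460 nm, triamterene-equivalent) was read immediately after pin transfer of compound or DMSO into medium (DMEM, 10% FBS) without cells.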

[3] = qHTS assay to test for compound auto fluorescence at 535 nm (green) in HEK293 cell free culture (AID 720682); further: potency means the concentration at half of the fitted maximal effect
In short: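 Measurement is a direct plate read of green fluorescence (485 nm in, 535 nm out) after compound addition to serum-supplemented DMEM lacking cells, with fluorescein used to express intensities.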

[4] = qHTS assay to test for compound auto fluorescence at 590 nm (red) in HEK293 cell free culture (AID 720683); further: potency means the concentration at half of the fitted maximal effect
In short: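 Red-channel autofluorescence of compounds in culture medium (DMEM, 10% FBS), no cells, measured at 540/590 nm. Rose Bengal sodium is the reference fluorophore for equivalence.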

[5] = qHTS assay to test for compound auto fluorescence at 590 nm (red) in HepG2 cell free culture (AID 720684); further: potency means the concentration at half of the fitted maximal effect
In short: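 Plate contents were MEM with 10% FBS plus test compound or DMSO, no cells. Fluorescence was recorded with 540 nm excitation and 590 nm emission.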

[6] = qHTS assay to test for compound auto fluorescence at 460 nm (blue) in HepG2 cell free culture (AID 720685)
In short: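 Compound (23 nL) or DMSO pinned into cell-free MEM with 10% FBS; blue fluorescence read at 405/460 nm excitation/emission, expressed as auto-fluorescence equivalency to triamterene.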

[7] = qHTS assay to test for compound auto fluorescence at 535 nm (green) in HepG2 cell free culture (AID 720686); further: potency means the concentration at half of the fitted maximal effect
[8] = qHTS assay to test for compound auto fluorescence at 460 nm (blue) in HepG2 cells (AID 720687)
In short: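 Blue-channel autofluorescence (Ex/Em 405/460 nm, triamterene-equivalent) was measured after 1 hr compound exposure at 37 C, 5% CO2. Cells were HepG2, plated overnight at 37 C in MEM plus 10% FBS.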

[9] = target: Glucocorticoid receptor (Homo sapiens) (UniProt P04150); assay: qHTS assay to identify small molecule agonists of the glucocorticoid receptor (GR) signaling pathway (AID 720691; active means well fitted activation curve with a large enough effect in the signal ratio in the repeat runs, not every such curve was filed as active; the % refers to the signal ratio; further: potency means the concentration at half of the fitted maximal effect)
Chain of Glucocorticoid receptor (Homo sapiens) (P04150 whole entry, looked up): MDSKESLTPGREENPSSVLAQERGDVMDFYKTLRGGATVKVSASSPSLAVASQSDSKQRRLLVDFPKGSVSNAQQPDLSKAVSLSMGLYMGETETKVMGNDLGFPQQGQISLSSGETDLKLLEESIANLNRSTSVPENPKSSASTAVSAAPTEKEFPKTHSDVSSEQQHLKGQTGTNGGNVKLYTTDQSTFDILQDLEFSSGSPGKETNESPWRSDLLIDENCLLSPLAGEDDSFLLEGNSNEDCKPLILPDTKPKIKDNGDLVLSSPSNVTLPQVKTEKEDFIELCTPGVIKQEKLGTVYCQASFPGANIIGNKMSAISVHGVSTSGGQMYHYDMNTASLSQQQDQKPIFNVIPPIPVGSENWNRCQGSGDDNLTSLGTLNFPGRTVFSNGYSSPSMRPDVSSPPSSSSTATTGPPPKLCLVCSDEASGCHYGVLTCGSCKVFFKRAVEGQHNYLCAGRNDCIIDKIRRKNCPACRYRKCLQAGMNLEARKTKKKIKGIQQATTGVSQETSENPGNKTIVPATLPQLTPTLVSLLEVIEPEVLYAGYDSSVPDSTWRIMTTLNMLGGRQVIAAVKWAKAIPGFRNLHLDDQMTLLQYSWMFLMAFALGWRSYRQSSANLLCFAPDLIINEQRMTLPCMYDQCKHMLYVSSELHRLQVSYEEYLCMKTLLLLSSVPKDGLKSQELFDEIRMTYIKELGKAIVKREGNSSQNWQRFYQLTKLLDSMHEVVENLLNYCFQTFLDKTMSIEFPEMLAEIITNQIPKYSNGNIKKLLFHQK
In short: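 Beta-lactamase reporter activity, read as fluorescence intensity, was measured in GR-bla HeLa cells exposed to compounds for 18 h at 37 C and then loaded with LiveBLAzer B/G FRET substrate for 2 h at room temperature.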

[10] = target: Glucocorticoid receptor (Homo sapiens) (UniProt P04150); assay: qHTS assay to identify small molecule antagonists of the glucocorticoid receptor (GR) signaling pathway (AID 720692; active means well fitted inhibition curve with a large enough effect in the signal ratio in the repeat runs, not every such curve was filed as active; the % refers to the signal ratio)
In short: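 Fluorescence from cleaved LiveBLAzer B/G FRET substrate reports GRE-driven beta-lactamase in HeLa cells; compounds are tested against 5 nM dexamethasone (final) over 18 h at 37 C, substrate incubation 2 h at room temperature.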
Tags describe the fitted curve by direction and shape or compound fluorescence and quenching.

| Structure (SMILES) | Potency [1] | Potency [2] | Potency [3] | Potency [4] | Potency [5] | Potency [6] | Potency [7] | Potency [8] | Potency [9] | Potency [10] |
| --- | --- | --- | --- | --- | --- | --- | --- | --- | --- | --- |
| c1ccc2c(c1)ccc1cc3c(ccc4ccccc43)cc12 | inactive | inactive | inactive | inactive | inactive | inactive | inactive | inactive | inactive | inactive |
| O=C1OC2(c3ccccc31)c1cc(I)c(O)c(I)c1Oc1c2cc(I)c(O)c1I | 10 µM [fluorescent] (active) and 14.1 µM [fluorescent] (active) and 17.8 µM [fluorescent] (active) | inactive | 12.6 µM [fluorescent] (active) and 8.91 µM [fluorescent] (active) and 15.8 µM [fluorescent] (active) | 11.2 µM [fluorescent] (active) and 17.8 µM [fluorescent] (active) | 11.2 µM [fluorescent] (active) and 17.8 µM [fluorescent] (active) and 15.8 µM [fluorescent] (active) | inactive | 11.2 µM [fluorescent] (active) [middle of 4 runs] | inactive |  |  |
| CCO[Si](CCCNC(N)=O)(OCC)OCC | inactive | inactive | inactive | inactive | inactive | inactive | inactive | inactive | inactive | inactive |
| CC(C)[N+](C)(CCOC(=O)C1c2ccccc2Oc2ccccc21)C(C)C | inactive | inactive | inactive | inactive | inactive | inactive | inactive | inactive | inactive | inactive |
| CC(=O)Oc1c(C)c(C)c2c(c1C)CC[C@@](C)(CCC[C@H](C)CCC[C@H](C)CCCC(C)C)O2 | inactive | inactive | inactive | inactive | inactive | inactive | inactive | inactive |  |  |
| NCCN | inactive | inactive | inactive | inactive | inactive | inactive | inactive | inactive |  |  |
| O=[Se](O)O | inactive | inactive | inactive | inactive | inactive | inactive | inactive | inactive |  |  |
| Nc1cc([N+](=O)[O-])ccc1C(=O)O | inactive | inactive | inactive | inactive | inactive | inactive | inactive | inactive |  |  |
| Cc1ccc(C(C)(C)C)cc1 | inactive | inactive | inactive | inactive | inactive | inactive | inactive | inactive |  |  |
| Cc1ccc(S(=O)(=O)O)cc1C | inactive | inactive | inactive | inactive | inactive | inactive | inactive | inactive | inactive | inactive |
| CC(=O)Oc1ccc(C(c2ccc(OC(C)=O)cc2)c2ccccn2)cc1 | inactive | inactive | inactive | inactive | inactive | inactive | inactive | inactive |  |  |
| CC1=CC(C)(C)Nc2ccccc21 | inactive | inactive | inactive | inactive | inactive | inactive | inactive | inactive |  |  |
| CN(C)C | inactive | inactive | inactive | inactive | inactive | inactive | inactive | inactive |  |  |
| CCC(Cc1c(I)cc(I)c(N)c1I)C(=O)O (centres undefined) | inactive | inactive | inactive | inactive | inactive | inactive | inactive | inactive | inactive |  |
| C1COCCN1 | inactive | inactive | inactive | inactive | inactive | inactive | inactive | inactive |  |  |
| CC(=O)O[C@]1(C(C)=O)CC[C@H]2[C@@H]3C=C(Cl)C4=CC(=O)CC[C@]4(C)[C@H]3CC[C@@]21C | inactive | inactive | inactive | inactive | inactive | inactive | inactive | inactive |  |  |
| OCCNCCO | inactive | inactive | inactive | inactive | inactive | inactive | inactive | inactive | inactive | inactive |
| ClC/C=C/CCl | inactive | inactive | inactive | inactive | inactive | inactive | inactive | inactive |  |  |
| CC1(C)NC(=O)N(c2ccc([N+](=O)[O-])c(C(F)(F)F)c2)C1=O | inactive | inactive | inactive | inactive | inactive | inactive | inactive | inactive |  |  |
| CCCCCCCCCCCCO | inactive | inactive | inactive | inactive | inactive | inactive | inactive | inactive |  |  |
| COC(=O)C(C)Oc1ccc(Oc2ncc(C(F)(F)F)cc2Cl)cc1 (centres undefined) | inactive | inactive | inactive | inactive | inactive | inactive | inactive | inactive |  |  |
| Cc1ccc(C(C)(C)C)c(O)c1 | inactive | inactive | inactive | inactive | inactive | inactive | inactive | inactive |  |  |
| COC(=O)CC(=O)OC | inactive | inactive | inactive | inactive | inactive | inactive | inactive | inactive | inactive | inactive |
| CC1(C)O[C@@H]2C[C@H]3[C@@H]4C[C@H](F)C5=CC(=O)C=C[C@]5(C)[C@@]4(F)[C@@H](O)C[C@]3(C)[C@]2(C(=O)CO)O1 | inactive | inactive | inactive | inactive | inactive | inactive | inactive | inactive | 3.8 nM (active) and 1.2 nM (active) |  |
| C=CC(=O)OCCCC | inactive | inactive | inactive | inactive | inactive | inactive | inactive | inactive | inactive | inactive |
| CCCCCC=O | inactive | inactive | inactive | inactive | inactive | inactive | inactive | inactive |  |  |

Source: PubChem BioAssay (Tox21)
